Reference: PubChem BioAssay (EPA / NIEHS)
Results filed as inconclusive are left out. Calls of active or inactive are those of the source. How the source made its calls: active means hit-call score of the fitted dose curve at least 0.9, where 1 is the maximum; inconclusive means response in the unintended direction; inactive means score below 0.9.

test: ACEA_AR_agonist_AUC_viability: ACEA Biosciences xCELLigence Real-Time Cell Analysis on Androgen Receptor Agonism for Viability (AID 2283775);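 on AC50: viability read 80 hours after compound addition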
Method in brief: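 Viability endpoint from xCELLigence impedance in 22Rv1 prostate cells at 80 h. Eight-point series, 100 uM maximum final.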

| SMILES | outcome | AC50 |
| --- | --- | --- |
| COc1c(Cl)ccc(Cl)c1C(=O)O | inactive |  |
| CCOC(=O)C(C)Oc1ccc(Oc2cnc3cc(Cl)ccc3n2)cc1 (stereo unspecified) | inactive |  |
| CN(C)C(=O)Nc1ccc(Cl)c(Cl)c1 | inactive |  |
| CCCCOC(=O)[C@@H](C)Oc1ccc(Oc2ccc(C(F)(F)F)cn2)cc1 | inactive |  |
| CCOC(=O)NCCOc1ccc(Oc2ccccc2)cc1 |  | 50 µM (active) |
| c1ccc2[nH]c(-c3cscn3)nc2c1 |  | 39.2 µM (active) |
| CCN(Cc1c(F)cccc1Cl)c1c([N+](=O)[O-])cc(C(F)(F)F)cc1[N+](=O)[O-] |  | 50 µM (active) |
| c1ccc(Nc2ccccc2)cc1 |  | 74.8 µM (active) |
| O=C(Nc1ccc([N+](=O)[O-])cc1Cl)c1cc(Cl)ccc1O |  | 0.723 µM (active) |
| CCCOC(=O)NCCCN(C)C | inactive |  |
| C[C@]12CC[C@@H]3c4ccc(O)cc4C[C@@H](CCCCCCCCCS(=O)CCCC(F)(F)C(F)(F)F)[C@H]3[C@@H]1CC[C@@H]2O (stereo partly specified) |  | 10.9 µM (active) |
| O=C(O)C1(C(=O)Nc2ccc(Cl)cc2Cl)CC1 |  | 50 µM (active) |
| CC(=O)[C@H]1CC[C@H]2[C@@H]3CCC4=CC(=O)CC[C@]4(C)[C@H]3CC[C@]12C | inactive |  |
| CCSC(=O)N(CC(C)C)CC(C)C | inactive |  |
| CC(C)(C)[C@@H](O)[C@@H](Cc1ccc(Cl)cc1)n1cncn1 | inactive |  |
| CCC(C)OC(=O)N1CCCCC1CCO (stereo unspecified) | inactive |  |
| CCOC(=O)COc1cc(-n2ncc(C(F)(F)F)c(C)c2=O)c(F)cc1Cl | inactive |  |
| COC(=O)c1ccccc1C(=O)O | inactive |  |
| CCOC(=O)C(C)Oc1ccc(Oc2nc3ccc(Cl)cc3o2)cc1 (stereo unspecified) | inactive |  |
| N[C@@H](Cc1cc(I)c(Oc2ccc(O)c(I)c2)c(I)c1)C(=O)O |  | 12.5 µM (active) |
| O=C(c1ccccc1)C1CCCCC1 | inactive |  |
| C#CCOC(=O)[C@@H](C)Oc1ccc(Oc2ncc(Cl)cc2F)cc1 |  | 18.2 µM (active) |

test: ACEA_AR_antagonist_AUC_viability: ACEA Biosciences xCELLigence Real-Time Cell Analysis on Androgen Receptor Antagonism for Viability (AID 2283776);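 further: area under impedance growth curve at 80 h after dosing as viability; hits lower the growth signal relative to DMSO meaning cytotoxicity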
Method in brief: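 22Rv1 human prostate cancer cells were seeded on electrode plates, monitored overnight, then exposed to eight 1:4 dilutions from 100 uM final. Impedance-based growth kinetics at 80 h gave an AUC viability endpoint normalized to DMSO.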

| SMILES | outcome | AC50 |
| --- | --- | --- |
| COc1c(Cl)ccc(Cl)c1C(=O)O | inactive |  |
| CN(C)C(=O)Nc1ccc(Cl)c(Cl)c1 |  | 50 µM (active) |
| CCCCOC(=O)[C@@H](C)Oc1ccc(Oc2ccc(C(F)(F)F)cn2)cc1 | inactive |  |
| c1ccc2[nH]c(-c3cscn3)nc2c1 |  | 34.5 µM (active) |
| c1ccc(Nc2ccccc2)cc1 | inactive |  |
| CCSC(=O)N(CC(C)C)CC(C)C | inactive |  |
| CC(C)(C)[C@@H](O)[C@@H](Cc1ccc(Cl)cc1)n1cncn1 |  | 24.1 µM (active) |
| CSC(=O)c1cccc2nnsc12 | inactive |  |
| O=C(c1ccccc1)C1CCCCC1 | inactive |  |
